Test results published in PubChem BioAssay (NCI).
The panel holds about 83,000 compounds, 20% with a hit somewhere; the sample as a whole holds those more often.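 A percent growth of 40 corresponds to 60% growth inhibition; 0 means no net growth; -100 means all cells died. Active threshold: below 10.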 A number with no mark means an inactive call. Active and inactive are the calls of the source.

What was measured:
Test in all cases: NCI-60 one-dose screen, 48 h (100 = growth as untreated, 0 = no growth, -100 = all killed)
HCT-15 colon = conditions: 10 µM unless noted
SNB-75 CNS = conditions: 10 µM
SNB-19 CNS = conditions: 10 µM unless noted
U251 CNS = conditions: 10 µM unless noted
PC-3 prostate = conditions: 10 µM unless noted
SK-MEL-5 melanoma = conditions: 10 µM unless noted
UACC-62 melanoma = conditions: 10 µM unless noted
LOX IMVI melanoma = conditions: 10 µM unless noted
SK-MEL-28 melanoma = conditions: 10 µM unless noted
SK-MEL-2 melanoma = conditions: 10 µM unless noted
EKVX NSCLC = conditions: 10 µM unless noted
SN12C renal = conditions: 10 µM unless noted
UO-31 renal = conditions: 10 µM unless noted
TK-10 renal = conditions: 10 µM unless noted
CAKI-1 renal = conditions: 10 µM unless noted
A498 renal = conditions: 10 µM unless noted
CCRF-CEM leukemia = conditions: 10 µM unless noted
MOLT-4 leukemia = conditions: 10 µM unless noted
ACHN renal = conditions: 10 µM unless noted

Structure (SMILES)	growth (HCT-15 colon)	growth (SNB-75 CNS)	growth (SNB-19 CNS)	growth (U251 CNS)	growth (PC-3 prostate)	growth (SK-MEL-5 melanoma)	growth (UACC-62 melanoma)	growth (LOX IMVI melanoma)	growth (SK-MEL-28 melanoma)	growth (SK-MEL-2 melanoma)	growth (EKVX NSCLC)	growth (SN12C renal)	growth (UO-31 renal)	growth (TK-10 renal)	growth (CAKI-1 renal)	growth (A498 renal)	growth (CCRF-CEM leukemia)	growth (MOLT-4 leukemia)	growth (ACHN renal)
CN(C)CCN1C(=O)c2ccc3c4c(ccc(c24)C1=O)C(=O)N(CCN=C=S)C3=O	-78.2% (active)	-75.3% (active)	-92.3% (active)	-95.7% (active)	-80.3% (active)	-98.8% (active)	-92.5% (active)	-82.3% (active)	-87.7% (active)	-75% (active)	-95.2% (active)	-89.5% (active)	-95.4% (active)	-95.3% (active)	-80% (active)	-97.8% (active)	-50.6% (active)	-52.2% (active)	
CNc1ccc(Br)c2c1C(=O)c1ccccc1C2=O	98.2%	96.7%	110%	103%	94.5%	110%	95.8%	102%	115%	129%	115%	102%	86.1%			93.3%	86.1%	94.7%	104%
COc1cc(Cn2cc3c(c2)-c2oncc2CC3)cc(OC)c1OC	16.3%	45.5%	34.9%	17.2%	38.4%	-36% (active)	41.9%	9.46% (active)	59.9%	23.7%	40.6%	30.2%	27.5%	53.3%	20.8%	-1.56% (active)	17.3%	17.6%	
COc1ccc2c(c1)NC1=C(C(=O)OC1)C2c1cc(OC)c2c(c1)OCO2 (configuration not stated)	16.5%	53.6%	37.3%	21.1%	24.3%	-55.1% (active)	50.8%	19%	66.9%	54.6%	52.2%		57.5%	58.3%	43.4%	18.5%	10.1%	11.6%	
S=C1CC(=S)NC(=S)N1	116%	92.5%	96.1%	103%	107%	105%	100%	94.6%	108%	107%	107%	96.1%	88%	110%	101%	90.2%	105%	95.3%	
COc1ccc(NC(=O)CSc2nc(-c3ccc(OC)c(OC)c3)cc(-c3cc(OC)c(OC)c(OC)c3)n2)cc1	100%	76%	91.3%	105%	88.6%	88.7%	92.2%	97.1%	108%	89%	108%	93.9%	35.4%	96.8%	83.8%	99.8%	101%	84.8%	
COc1ccc(CN2CCc3c(Sc4ccccc4)nc(N)nc3C2=O)c(OC)c1	66.8%	66.5%	82%	72.3%	52.1%	51.1%	52.5%	71.3%	90.9%		57%	53.1%	29.6%	59.9%	27.7%	66%	46.7%	35.5%	65%
COc1ccc(C(=O)n2nc(/C=C/c3ccc(O)c(OC)c3)cc2/C=C/c2ccc(O)c(OC)c2)cc1	5.59% (active)	-16% (active)	12.8%	0.801% (active)	-9.28% (active)	-13.3% (active)	-0.825% (active)	4.5% (active)	-8.32% (active)	-34.1% (active)		12.8%	-1.75% (active)	24.7%		-14.8% (active)	-11.6% (active)	-18.4% (active)	7.64% (active)
CCC(C)/C(=C\C#N)NCCCN/C(=C/C#N)C(C)CC (configuration not stated)	97%	92.1%	109%	104%	89.4%	108%	104%	93.7%	111%		101%	99.7%	82.4%	119%	96.5%	124%	97.4%	99.4%	97.1%
COc1cc(C2C3=C(COC3=O)Nc3cc4c(cc32)OCO4)cc2c1OCO2 (configuration not stated)	9.19% (active)	42.2%	31%	18.5%	24%	-60.6% (active)	41.3%	16%	65.3%	41.6%	44.6%	23.4%	51%	55%	44.1%	21.3%	8.12% (active)	12.1%	
O=C1C(Cl)=C(Nc2ccccn2)C(=O)c2ccccc21	43.5%	62.1%	93.2%	42.2%	63.6%	-84.2% (active)	1.2% (active)	14.5%	34.8%	88.2%	98.1%	5.54% (active)	12.6%		53.1%	100%	56.4%	62.8%	17%
C/C(=C\c1ccc(OCC(=O)O)c(Cl)c1Cl)[N+](=O)[O-]	97.4%	103%	115%	96.4%	92%	109%	114%	92.1%	118%		102%	106%	111%	113%	93.9%	113%	102%	84.6%	110%
COc1ccc(CCNC2=CC(=O)CCC2)cc1OC	108%	92.9%	105%	107%	93%	101%	109%	96.3%	111%		110%	102%	81.2%	115%	102%	105%	102%	76.2%	110%
CC(C)(C)OC(=O)NC(CSCc1ccccc1)C(=O)ON1C(=O)CCC1=O (configuration not stated)	103%	105%	106%	105%	91.3%	114%	112%	104%	120%		113%	107%	90.8%	119%	112%	110%	96.7%	97%	101%
CC1=C(C#N)C(=O)NC(C)C1 (configuration not stated)	101%	111%	103%	105%	94.9%	105%	104%	90.4%	101%		105%	99.9%	94.9%	106%	103%	104%	102%	116%	102%
C=C1CCC2C3(C)COC(c4ccccc4)OC3CCC2(C)C1/C=C/C1=CCOC1=O (configuration not stated)	45.6%	51.7%	71.8%	40.1%	26.6%	76.5%	58.8%	16.1%	98.1%		96.1%	24%	52.6%	61.3%		106%	-46.7% (active)	45.5%	71.3%
CC(=O)Nc1scc[n+]1Cc1ccccc1	101%	106%	110%	106%	94.2%	117%	114%	87.9%	109%		103%	111%	91.1%	113%	87.4%	112%	90.1%	94.1%	107%
